# Peg3 promoter – Peg3 promoter-driven luciferase inhibitors, primary screen, cell-based, HeLa, luciferase luminescence | inhibition, % at 20 µM | AID 588405, 2011 | 1.7% of 360,000 active | HeLa PEG-Prom luciferase reporter, overnight;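 active = inhibition of at least 50% at 20 µM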
# KKLEB cytotox – cytotoxicity in KKLEB CF airway cells, primary screen, cytotoxicity control for CF NF-kB inhibitor project, cell-based, uHTS, fluorescence assay plates; KKLEB CF airway cells viability, ATPlite luminescence, overnight; hits give low values; cells stimulated with P. aeruginosa culture filtrate; activity change (cytotoxicity), % at 5 µM; 0.36% of 360,000 active; AID 602141, 2011;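 active = corrected activity change at or below -50% at 5 µM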
# TWEAK Fn14 block – inhibitors of TWEAK-Fn14 signaling, primary screen, luciferase reporter cells, uHTS; TWEAK-stimulated Fn14 reporter cells, luciferase luminescence, 8 h; inhibition, % at 10 µM; 2% of 360,000 active; in the data active = inhibition above about 50%
# CF NFkB block – inhibitors of PAF-induced NF-kB signaling, primary screen, cell-based, GFP fluorescence, uHTS; KKLEB NF-kB-GFP reporter, GFP fluorescence overnight; inhibition, % at 5 µM; 0.86% of 360,000 active; AID 588850, 2011;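 active = at least 50% inhibition at 5 µM, scaled per plate between neutral and stimulator controls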;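 also: PAF is a Pseudomonas aeruginosa culture filtrate used as stimulus; plate controls were PAF-stimulated DMSO wells for no effect and unstimulated DMSO wells for full effect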
# HIF-2a block – HIF-2a reporter inhibitors, primary screen, luminescence, 786-0 RCC cells | 786-0 RCC cells HIF-2a reporter, luciferase luminescence, overnight | inhibition, % at 18.8 µM | 0.72% of 360,000 active;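 active = inhibition of the luminescence signal of 40% or more relative to plate controls, in a single-dose primary screen at 18.75 µM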
# TROY signal inh – inhibitors of TROY-driven NF-kB signaling, primary screen, Q293 LMP1-TROYcd cells, NF-kB luciferase, uHTS; Q293 LMP1-TROYcd NF-kB luciferase reporter, 4 h; inhibition, % at 10 µM; 0.98% of 360,000 active; AID 1347056, 2019;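 active = compounds whose plate-normalised and pattern-corrected inhibition of the luciferase reporter signal at the single screening dose is 50% or more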
# The depositor's hits bear a star; . = not tested or not shown. Shown are actives, neighbours in structure and some others; about 4% of the full set was active somewhere.
SMILES,Peg3 promoter,KKLEB cytotox,TWEAK Fn14 block,CF NFkB block,HIF-2a block,TROY signal inh
COc1ccc(Oc2nc3c(c(=O)n(C)c(=O)n3C)n2C)cc1,2,-3,35,27,25,-2
COc1cc(O)c(C=Nc2ccccc2NS(=O)(=O)c2ccc(C)cc2)c(OC)c1,3,19,-5,-11,4,0
CCOc1ccc(S(=O)(=O)N(C)c2ccc(OCC(=O)Nc3nc4ccccc4s3)cc2)cc1,15,6,74*,-12,11,34
CNc1ccc(C(=O)c2ccccc2C(=O)O)cc1[N+](=O)[O-],-5,-5,0,12,7,15
CC[C@H](C)[C@@H](CN[C@H](C)CNC)NCCC(c1ccccc1)c1ccccc1,98*,-11,-19,20,-3,-3
Cc1cccc(-n2ncc3c(N4CCCC4)ncnc32)c1,-102,-15,57*,-11,-148,22
CCOC(=O)c1[nH]ncc1CN1CCCC(C(=O)c2cc(Cl)ccc2OC)C1 (centres undefined),1,-11,3,13,20,20
O=C(Nc1cccc(S(=O)(=O)N2CCOCC2)c1)C1CC(=O)N(c2ccc3c(c2)OCCO3)C1 (centres undefined),3,15,6,-26,10,14
CCCCOc1ccc(C(=O)Nc2cccc(C)n2)cc1,-226,-17,31,15,-241,37
COc1cc2c(c(O)c1OC)C1Cc3ccc(OC)c(OC)c3CN1CC2 (centres undefined),-8,-2,-2,-2,0,-4
NC(=O)NC(=O)CSc1nc2sc(-c3ccccc3)cc2c(=O)n1-c1ccccc1,-6,-1,58*,6,-26,13
CCCCNC(=O)NS(=O)(=O)c1ccc(NC(=O)CCC(=O)c2cccs2)cc1,11,-7,4,13,8,-22
O=C(O)C1CC=CCC1C(=O)Nc1ccc(F)c(F)c1 (centres undefined),13,-4,-1,7,11,-5
CC1Cc2ccccc2N1C(=O)C(C)n1cc(C(F)(F)F)cc(Cl)c1=O (centres undefined),-2,5,-24,-9,9,-9
CN(C)CCCN=Cc1c(-c2ccccc2)[nH]n(-c2nc3ccccc3s2)c1=O,15,10,62*,-32,19,10
COc1ccccc1NC(=O)Nc1nc(C(N)C2CCCCC2)cs1 (centres undefined),82*,-14,-7,7,3,4
Cc1ccc(C#CC[N+]2(CC#Cc3ccc(C)cc3)CCCCC2)cc1,97*,-24,34,35,13,34
CN=C1SC(CC(=O)NCCc2ccc(OC)c(OC)c2)C(=O)N1C (centres undefined),-7,-5,-3,21,12,14
CN(C)c1ccc(NC2=C([N+](=O)[O-])CS(=O)(=O)C2)cc1,-2,10,27,5,-12,-6
O=C(Nc1ccc(Br)cc1)c1cccc(S(=O)(=O)Nc2cnc3ccccc3c2)c1,6,2,51*,-14,-24,43
CCN(C(=S)Nc1cc(S(=O)(=O)N2CCOCC2)ccc1Cl)c1cccc2ccccc12,12,19,87*,-8,18,15
C(C#CCCCCCCCCC[n+]1ccccc1)#CCCCCCCCCC[n+]1ccccc1,105*,-38,90*,53*,37,44
CCOc1ccccc1-c1c2cc(O)c(=O)cc-2oc2cc(O)c(O)cc12,43,7,74*,-12,8,22
O=[N+]([O-])c1ccc(N/N=C/c2sc(N3CCOCC3)nc2-c2ccccc2)c(S(=O)(=O)Nc2ccccc2Cl)c1,68*,-29,69*,26,31,49
O=C(NCCC(=O)N1CCN(S(=O)(=O)c2ccc(F)cc2)CC1)Nc1ccccc1,14,-10,-1,-1,8,2
SMILES,Peg3 promoter,KKLEB cytotox,TWEAK Fn14 block,CF NFkB block,HIF-2a block,TROY signal inh
Cc1c(OC(C)C(=O)NCc2ccccn2)ccc2c3c(c(=O)oc12)CCCC3 (centres undefined),-15,8,14,-5,9,-7
COc1ccc(CC(=O)NC(C)c2nnc(SCc3nc4ccccc4c(=O)[nH]3)n2C)cc1 (centres undefined),7,5,75*,4,5,.
Cc1c(NC(=O)COC(=O)c2c3c(nc4ccccc24)CCCC3)c(=O)n(-c2ccccc2)n1C,5,3,-11,-2,12,17
O=C1C2C3CCC(O3)C2C(=O)N1c1nccs1 (centres undefined),13,0,4,18,10,-8
Cc1ccc(/C=C/C(=O)N2CC(C)CC(C)C2)o1 (centres undefined),76*,6,18,11,39,5
Nc1n[nH]c(-c2ccc([N+](=O)[O-])cc2[N+](=O)[O-])n1,11,13,0,-12,15,4
COc1ccc(Nc2nc(Nc3ccc(OC)cc3)nc(-n3[nH]c(=O)c(C)c3C)n2)cc1,48,-31,42,87*,-40,5
COc1ccc2c(c1)c(/C=N/Nc1nc3ccccc3[nH]1)c(C)n2C,15,13,88*,-44,-35,54*
CC(C)(C)c1ccc(C(=O)NC(=S)NNC(=O)c2cccs2)cc1,-54,-40,-17,58*,-92,-51
CCOC(=O)C1CCCN(c2ncnc3c2cnn3-c2ccc(OC)cc2)C1 (centres undefined),-99,5,17,0,-60,-9
CCOc1ccccc1NC(=O)NCc1ccc2c(c1)OCO2,68*,-7,0,36,-14,-34
COC(=O)CN1C(=O)N/C(=C/c2cc(Cl)c(OC)c(OC)c2)C1=O,-2,19,-7,-5,6,-13
Cc1ccccc1C(c1ncccc1C)N(C)C(=O)C1CCN(CCOc2ccc(Cl)cc2Cl)CC1 (centres undefined),100*,-11,-45,13,7,21
CC1OC(Nc2ccc(N=Nc3ccccc3)cc2)C(O)C(O)C1O (centres undefined),-168,12,-21,-25,-151,-40
Cc1cc(C)cc(N2C(=O)N(c3ccccc3C)C3CS(=O)(=O)CC32)c1 (centres undefined),-5,5,-1,-6,10,2
CC1CCC(C(C)C)C(OC(=O)C[n+]2cc(-c3ccc(Cl)cc3)n3c2CCC3)C1 (centres undefined),22,-25,18,20,-9,55*

# Assay outcomes (PubChem BioAssay)
